# Test results reported in PubChem BioAssay (EPA / NIEHS).
# Where “and” joins values, the source holds several entries; their conditions need not be identical. Equal entries are not always repeated. Results filed as inconclusive are left out. A structure can be active in one record and inactive in another. Calls of active or inactive are those of the source. Rule for the calls: active = hit-call score of the fitted dose curve at least 0.9, where 1 is the maximum; inconclusive = response in the unintended direction; inactive = score below 0.9.
# Biological target: Cellular tumor antigen p53 (Homo sapiens) (UniProt P04637)
# Sequence (P04637 whole entry, looked up): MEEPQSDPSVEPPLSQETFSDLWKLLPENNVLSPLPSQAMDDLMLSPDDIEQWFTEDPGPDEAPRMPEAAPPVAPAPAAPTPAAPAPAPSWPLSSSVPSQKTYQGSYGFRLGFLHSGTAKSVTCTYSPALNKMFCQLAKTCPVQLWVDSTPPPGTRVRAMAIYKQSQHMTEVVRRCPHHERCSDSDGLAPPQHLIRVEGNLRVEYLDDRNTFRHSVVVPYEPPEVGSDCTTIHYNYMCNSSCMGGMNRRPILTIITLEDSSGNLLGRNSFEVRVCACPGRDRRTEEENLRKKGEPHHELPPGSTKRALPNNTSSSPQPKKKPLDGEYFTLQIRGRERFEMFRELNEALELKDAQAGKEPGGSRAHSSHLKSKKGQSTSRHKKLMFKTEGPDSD
# Experiment: TOX21_p53_BLA_p4_ratio: Tox21 HCT-116 p53 Agonism Beta-lactamase Assay, Ratio, Phase 4 (AID 2283601)
# Text: TOX21_p53_BLA_p4 is a cell-based, single-readout assay that uses HCT116, a human intestinal cell line, […] in a 1536-well plate.TOX21_p53_BLA_p4_ratio is an assay readout measuring reporter gene via receptor activity and designed using inducible reporter (beta lactamase induction) detected with GAL4 b-lactamase reporter gene. The signal is derived from the ratio of cleaved (ch2) to uncleaved (ch1)reporter gene substrate used as the measure of target activity.Data from the assay component TOX21_p53_BLA_p4_ratio was analyzed into 1 assay endpoint. This assay endpoint, TOX21_p53_BLA_p4_ratio, was analyzed in the positive analysis fitting direction relative to DMSO as the negative control and baseline of activity. Using a type of inducible reporter, gain-of-signal activity can be used to understand changes in the reporter gene as they relate to the gene TP53. Furthermore, this assay endpoint can be referred to as a primary readout, because this assay has produced multiple assay endpoints where this ratio serves a reporter gene function to understand target activity. To generalize the intended target to other relatable targets, this assay endpoint is annotated to the DNA binding intended target family, where the subfamily is tumor suppressor.
# Thawing Method: Place 14 mL of pre-warmed thaw medium into a 15 mL of conical tub. Remove the vial of cells to be thawed from liquid nitrogen and thaw rapidly by placing at 37C in a water bath with gentle agitation for 1-2 minutes. Decontaminate the vial by wiping with 70% ethanol before opening in a biological safety cabinet. Transfer the vial contents drop-wise into 14 mL of thaw medium in a sterile 15-mL conical tub. Centrifuge cells at 900 rpm for 4 minutes and resuspend in thaw medium. Transfer contents to the T75 tissue culture flask containing Thaw Medium and place flask in a humidified 37C/5% CO2 incubator. Switch to growth medium at first passage.Propagation Method: Aspirate medium, rinse once in DPBS, add 0.25% Trypsin/EDTA and swirl to coat the cell evenly. Add an equal volume of Growth Medium to inactivate Trypsin after 2-3 minutes incubation at 37C. Centrifuge cells at 900 rpm for 4 minutes and resuspend in growth medium. Cell should be passage or fed at least twice a week.Assay Protocol: Harvest cells from culture in growth medium and resuspend in assay medium. 2.2 Dispense 4000 cells/5 uL/well into 1536-well black/clear bottom plates using a Multidrop dispenser. After the cells were incubated at 37C for 5 hours, 23 nL of compounds dissolved in DMSO were transferred to the assay plate by a PinTool resulting in a 217-fold dilution. Incubate the plates for 16 hours at 37C, 5% CO2. Add 1 uL of 6X LiveBLAzer FRET B/G (CCF4-AM) Substrate Mixture to each well using a BioRAPTR dispenser and incubate the plates at room temperature for 2 hours. Measure fluorescence intensity at 460 and 530 nm emission and 405 nm excitation by an Envision detector. Data is expressed as the ratio of 460nm/530nm emissions. Add 4 uL of Cell-titer Glo to each well using BioRAPTR and incubate the plates at room temperature for 2 hours. Measure fluorescence intensity by a VewLux plate reader.
SMILES,outcome,AC50
CCCOC(=O)CCCCC(=O)OCCC,inactive,
O=C(Nc1ccccc1SSc1ccccc1NC(=O)c1ccccc1)c1ccccc1,,65.5 µM (active) and 56.9 µM (active)
CCCCCCC(O)CO (stereo not given),inactive,
CCO[Si](C)(OCC)OCC,inactive,
O=Cc1ccc(CO)o1,inactive,
O=C1CCCN1CCO,inactive,
CC/C=C\CCOC(=O)CCCCC,inactive,
COC(=O)c1c(C)cc(O)c(C)c1O,inactive,
O=C1CCCCCCCCCCC(=O)OCCO1,inactive,
CC(=O)Oc1ccc(C(C)=O)cc1,inactive,
C#CC1(O)CC[C@H]2[C@@H]3CCC4=CCCC[C@@H]4[C@H]3CC[C@@]21C (stereo not given in full),,84.8 µM (active)
CN(C)c1ccc(N=Nc2ccccc2C(=O)O)cc1,inactive,
Nc1ccc(-c2ccc(F)cc2)cc1,inactive,
CC(=O)OCC(=O)[C@@]12N=C(C)O[C@@H]1C[C@H]1[C@@H]3CCC4=CC(=O)C=C[C@]4(C)[C@H]3[C@@H](O)C[C@@]12C,inactive,
CCCCCCCCCCCCCOP(=O)(O)O,inactive,
O=c1[nH]c(=O)c2[nH]c(=O)[nH]c2[nH]1,inactive,
CCCCC(CC)CCC(CC(C)C)OS(=O)(=O)O (stereo not given),inactive,
CCCCOCCOC(=O)COc1nc(Cl)c(Cl)cc1Cl,inactive,
CCCCCCCCCCOC(C)=O,inactive,
CCCCCCC1(C)CCC(=O)O1 (stereo not given),inactive,

SMILES,outcome,AC50
[Cl][Bi]([Cl])([c]1ccccc1)([c]1ccccc1)[c]1ccccc1,,14.1 µM (active)
SCCc1cnccn1,,60.3 µM (active)
COc1cc(NC(=O)CC(C)=O)c(OC)cc1Cl,inactive,
O=C(c1ccc(O)cc1)c1ccc(O)cc1O,inactive,72.9 µM (active)
COC(=O)/C=C\C(=O)O,inactive,
O=C1CCCC1,inactive,
Cn1c([N+](=O)[O-])cnc1COC(N)=O,inactive,
O=CN1CCCCC1,inactive,
CCOC(=O)c1ccccc1C(=C1C=C(Br)C(=O)C(Br)=C1)c1cc(Br)c(O)c(Br)c1,,8.23 µM (active)
[Cl][In]([Cl])[Cl],inactive,
N#CCc1ccc(Cl)cc1Cl,inactive,
CCCCCCCCO[C@@H]1O[C@H](CO)[C@@H](O)[C@H](O)[C@H]1O,inactive,
C=CCOCC(O)CCl (stereo not given),inactive,
CC1(C)O[C@@H]2C[C@H]3[C@@H]4C[C@H](F)C5=CC(=O)CC[C@]5(C)[C@H]4[C@@H](O)C[C@]3(C)[C@]2(C(=O)CO)O1,inactive,
CCCOCCOCCOCCO,inactive,
FC(F)(F)C(=NOCC1OCCO1)c1ccc(Cl)cc1,inactive,
CCCCCCOc1cc(C)c(O)c(C)c1C,,82.5 µM (active)
c1c[nH]cn1,inactive,
CC(C)(c1cc(Br)c(OCCO)c(Br)c1)c1cc(Br)c(OCCO)c(Br)c1,,50.1 µM (active)
